High-throughput results deposited in PubChem by National Center for Advancing Translational Sciences (NCATS).
TRHR enhancer – allosterically enhances the human TRH receptor | 360,000 compounds, 0.66% hits | enhancement, % at 2 µM | AID 493056 | P34981 | TRHR cells, fluo-8 calcium fluorescence, EC20 TRH enhancement; in the data active = enhancement above about 30%; also: 0% is about no effect
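Enhancer read-out: after compound pinning and an initial kinetic agonist-mode read, an EC20 of TRH (10 nM final) was injected and fluo-8 calcium signal (Ex 480/Em 530) followed at 1 s/cycle for 100 cycles in TRHR-expressing cells.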
TRPML1 agonist – human mucolipin-1 channel agonism | TRPML1-expressing cells, Ca2+ dye fluorescence, FDSS | activation, % (concentration not given with the values) | 410,000 compounds, 0.12% hits | AID 624414; in the data active = activation above about 50%; inconclusive = mostly about 30% to 49%; also: 0% is about no effect
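Cells: TRPML1-DL, 1X Tet inducer, ~16 h at 37 degrees C/5% CO2. Dye: ABD Ca8 no-wash + quencher, 45-90 min RT. Read: 10 s baseline, compound add, 110 s agonist phase; 54-4 EC80 (4uM final), 110 s antagonist phase.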
KCNH2 3.1 block – inhibitors of human KCNH2 3.1 potassium channel isoform; 340,000 compounds, 0.95% hits; AID 720553; activity change, % (tested at about 1.8 µM); U2OS KCNH2 3.1, thallium flux FluxOr; hits give low values;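 active = maximum activity change below -70%; inconclusive = maximum activity change from -70% to -50%; inactive = maximum activity change above -50%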;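 also: thallium influx rate constant from kinetic fluorescence after stimulation buffer; % is scaled to controls: 0 for no effect and ±100 for the full control effect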
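U2OS cells transduced with KCNH2 3.1 mutant virus (1.77 x 10^8 /mL, 4 h), plated overnight at 37 C, loaded 45 min with FluxOr dye plus Red40 quencher. Thallium flux rate constant from kinetic reads after stimulation buffer, normalised to controls.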
KCNH2 WT inh – blocks the wildtype human KCNH2 potassium channel; Q12809; U2OS, BacMam KCNH2, thallium flux FluxOr; hits give low values; activity change, % at 1.84 µM; 340,000 compounds, 0.37% hits; AID 720551;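 active = maximum activity change below -70%; inconclusive = maximum activity change between -70% and -50%; inactive = maximum activity change above -50%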; also: % is scaled to controls: 0 for no effect and ±100 for the full control effect
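U2OS cells transduced with wild-type KCNH2 virus are loaded with FluxOr dye for 45 min, and thallium flux is measured in kinetic reads before and after stimulation buffer. Rate constants are normalized to DMSO controls.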
TRPML1 inh – blocks the human TRPML1 channel; Q9GZU1; TRPML1-inducible cells, Ca2+ dye fluorescence, FDSS; hits give low values; inhibition of EC80 agonist-evoked calcium signal; activity change, negative = inhibition, % (test concentration not listed); 390,000 compounds, 0.02% hits; in the data active = activity change below about -50%; inconclusive = between about -30% and that limit;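 also: stimulus is agonist 54-4 at its EC80 concentration; % is scaled to controls: 0 for no effect and ±100 for the full control effect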
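Calcium fluorescence in TRPML1-DL cells induced overnight with Tet: a 110 s read after compound pin addition, then a 110 s antagonist read after challenge with 54-4 at 4 uM final (EC80).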
TRHR agonist – agonists of human TRH receptor. TRHR cells, calcium flux fluo-8, FDSS agonist mode. AID 493084. activation, % at 2 µM. 360,000 compounds, 0.18% hits; in the data active = activation above about 30%; also: 0% is about no effect
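TRHR-expressing cells loaded with fluo-8 calcium dye; 23 nL library compound pin-transferred, kinetic FDSS fluorescence (Ex 480/Em 530) recorded about 180 s for agonist-induced calcium release, before a 10 nM TRH EC20 addition for potentiator mode.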
Starred values were filed as active, the others as inactive; ? = inconclusive; . = no result shown; ! = not active in a repeat. Sampled rows, rich in hits. Any-hit rate of the full collection: about 1.7%.

SMILES	TRHR enhancer	TRPML1 agonist	KCNH2 3.1 block	KCNH2 WT inh	TRPML1 inh	TRHR agonist
Cc1ccc([N+](=O)[O-])c(OCCCN2CCC(Cc3ccccc3)CC2)c1	.	2	-97*	-127*	36	.
O=C(c1ccc(F)cc1)N1CCN(c2ccc([N+](=O)[O-])cc2-n2cccc2)CC1	2	2	-28	-8	76	0
COCCOC(=O)C1=C(C)NC(=S)NC1c1cccs1 (centres undefined)	4	0	-76*	1	3	0
COc1ccccc1/C=C1/C(=O)N(c2ccc([N+](=O)[O-])cc2)N=C1C	5	.	-80*	-5	.	0
CC(C)Cc1cc(CN2CCCC(CO)(Cc3cccc(Cl)c3)C2)[nH]n1 (centres undefined)	-8	1	?	11	6	2
Fc1ccccc1OCCn1c(=S)[nH]c2ccccc21	37*	2	-9	-2	22	0
Cc1ccccc1OCc1n(CC(=O)OC2CC(C)CCC2C(C)C)c2ccccc2[n+]1C (centres undefined)	-1	-1	-10	-82*!	22	0
Oc1ccc(-c2csc(-c3c[nH]c4ccccc34)n2)c(O)c1	40*	2	21	-6	24	0
O=[N+]([O-])c1cc(-n2cnnn2)ccc1N1CCC(Cc2ccccc2)CC1	8	1	-81*	4	83	0
CCN(CC)c1ccc(NC(=O)C2COc3ccc(OC)cc3C2)c(C)c1 (centres undefined)	2	2	.	.	11	-1
O=C(NCCc1nc2ccccc2[nH]1)/C(=C/c1ccc(F)cc1)NC(=O)c1ccco1	-5	-1	0	-72*	-15	0
O=C(Nc1ccc(F)cc1)C1CCCN1S(=O)(=O)c1cccc2nsnc12 (centres undefined)	14	-1	3	2	-20	-1
O=C(CCCCCCCCN1C(=O)c2ccccc2C1=O)N1CCOCC1	0	0	3	7	9	0
CC(C)(CNC(=O)c1ccc(S(=O)(=O)Nc2cccc(C(F)(F)F)c2)cc1)N1CCOCC1	35*	2	29	-7	-11	2
Cn1c(C(=O)Nc2ccc3c(c2)OCO3)cc2c(=O)n(C)c3ccccc3c21	-1	1	10	1	11	-1
COc1cc(OC)cc(C(=O)Nc2cccc(NC(=O)c3ccccc3)c2)c1	-2	2	-4	1	0	0
CCOC(=O)c1c(-c2ccccc2)oc2ccc(OCc3ccccc3Br)cc12	-7	0	.	.	0	-1
COC(=O)c1ccc(S(=O)(=O)N2CCCCC2)o1	36*	-1	2	-8	10	0
CO/N=C/c1cccn1-c1nccc(OC)c1C#N	16	0	-190*	-196*	77	0
Cn1c(CNC(=O)c2ccco2)nnc1SCC(=O)Nc1ccc(Cl)cc1	1	-1	9	19	6	0
CCCCOc1ccc(CSC2=NCCN2)cc1[N+](=O)[O-]	-2	8	?	14	-13	3
COc1ccc(Cn2c(CO)cnc2SCC(=O)Nc2cccc(NC(C)=O)c2)cc1	32*	1	0	1	-14	0
COc1ccc(CNCc2ccccc2C(F)(F)F)cc1	-2	1	-19	11	-13	0
Cc1ccc(CNC(=O)c2cc(S(=O)(=O)N3CCCCC3)ccc2N2CCOCC2)cc1	-1	1	6	30	37	0
O=C(CNc1ccccc1)N/N=C/c1c[nH]c2ccccc12	2	0	-4	-3	-6	-1
SMILES	TRHR enhancer	TRPML1 agonist	KCNH2 3.1 block	KCNH2 WT inh	TRPML1 inh	TRHR agonist
Cn1nccc1NC(=O)Nc1ccc(Cl)cc1	1	1	-86*	-9	-8	1
CC1(C)CC2CC(C)(CN2S(=O)(=O)c2ccc(C(=O)Nc3ccc(S(=O)(=O)N4CCOCC4)cc3)cc2)C1 (centres undefined)	-6	1	-31	-5	-2	2
N#Cc1ccc(S(=O)(=O)N2CCCN(c3nc4ccc(Cl)cc4s3)CC2)cc1	-2	1	-95*	-74*	4	0
Cc1ccc(C(=O)N/C(=C\c2ccc(C(C)C)cc2)C(=O)NCCCN2CCOCC2)cc1	6	2	12	-20	3	-1
COc1cc2nc(N3CCCN(C)CC3)nc(N(C)C)c2cc1OC	.	0	.	.	.	.
c1ccc2[nH]c(SCc3cn4cccnc4n3)nc2c1	34*	0	-3	-1	-22	0
COc1ccc(-c2coc3cc(OC4OC(CO)C(O)C(O)C4O)cc(O)c3c2=O)cc1 (centres undefined)	-11	1	-12	13	9	0
O=C(CN1C(=O)c2ccccc2C1=O)NC1CCCCC1	-2	-1	1	-10	3	-1
O=C(Nc1ccc(Br)cc1)c1ccc2ncsc2c1	8	0	2	1	11	0
CC(C)[C@H](NC(=O)N1CC(=O)Nc2ccccc21)C(=O)N[C@H](C(=O)O)c1ccccc1	30*	0	-1	-1	-7	0
Clc1cccc(/C=N/Nc2ncnc3ccccc23)c1	31*	1	2	-10	6	0
COc1cc(NC(=O)NCCN2CCN(c3ccc(Cl)cc3)CC2)ccc1C	2	0	-82*	-38	0	5
CCN1C(Nc2ccccc2)=NC[C@@H]1CC(C)C	-8	10	-8	7	7	17
CCOC(=O)c1sc2c(c1C)c(=O)n(Cc1ccccc1)c(=O)n2CCN(C)C	-11	1	-109*	19	39	1
CN(Cc1ccccc1)C(=O)c1nc2ccccn2c1CNCCCOc1cccnc1	-5	-1	2	-2	41	4
O=[N+]([O-])c1ccc(S(=O)(=O)N(CC(O)CN2CCCCC2)c2ccccc2)cc1 (centres undefined)	-1	0	-15	14	5	0
CCN(CC)C(=O)C1=C(C)N(CCCOC)C(=O)C(CC(=O)NCc2cccs2)C1 (centres undefined)	.	0	-9	-2	-26	.
Cc1cc(=O)oc2c(CN3CCCCC3)c(O)c(Cl)cc12	19	-2	-31	-3	-7	-1
O=C1c2cccc3c(N4CCCCC4)ccc(c23)C(=O)N1c1ccccn1	14	6	2	-1	-12	156*
